# Laboratory results as given in PMC11062922 (Nature Chemical Biology, 2023).
# Like-named read-outs stand apart in the source and are kept apart here.
# Experiments:
# Design in all cases: species or system human, MV4-11 + K-562 + COLO205 + SK-N-BE2 + OVCAR-8
# [1] = test system: ATM; conditions: read-out: apparent Kd, n = 1
# [2] = test system: MAP3K1; conditions: read-out: apparent Kd; compound concentrations:100 nM and 1000 nM (sheet 'Samples'); n = 1
# [3] = test system: NUAK2; conditions: read-out: apparent Kd; compound concentrations:100 nM and 1000 nM (sheet 'Samples'); n = 1
# [4] = test system: PIK3CD; conditions: read-out: apparent Kd; compound concentrations:100 nM and 1000 nM (sheet 'Samples'); n = 1
# [5] = test system: PLK1; conditions: read-out: apparent Kd, compound concentrations: 100 nM and 1000 nM (sheet 'Samples'), n = 1
# [6] = test system: AKT2; conditions: read-out: apparent Kd; compound concentrations: 100 nM and 1000 nM (sheet 'Samples'), CATDS: 0.479844173242639; n = 1
# [7] = test system: PIM2; conditions: read-out: apparent Kd; compound concentrations: 100 nM and 1000 nM (sheet 'Samples'), CATDS: 0.52192336058926703; n = 1
# [8] = test system: GSK3A; conditions: read-out: apparent Kd; compound concentrations: 100 nM and 1000 nM (sheet 'Samples'), CATDS: 0.228409862678119; n = 1
# [9] = test system: MTHFD1; conditions: read-out: apparent Kd; compound concentrations: 100 nM and 1000 nM (sheet 'Samples'), CATDS: 0.40947747984703597; n = 1
# [10] = test system: FLT4; conditions: read-out: apparent Kd; compound concentrations: 100 nM and 1000 nM (sheet 'Samples'), CATDS: 0.192292703568538; n = 1
# [11] = test system: RIPK2; conditions: read-out: apparent Kd; compound concentrations: 100 nM and 1000 nM (sheet 'Samples'), CATDS: 0.39426216370123801; n = 1
# [12] = test system: STK10; conditions: read-out: apparent Kd; compound concentrations: 100 nM and 1000 nM (sheet 'Samples'), CATDS: 0.17094041462039; n = 1
# [13] = test system: AKT3; conditions: read-out: apparent Kd, compound concentrations: 100 nM and 1000 nM (sheet 'Samples'), n = 1
# [14] = test system: COX5A; conditions: read-out: apparent Kd; compound concentrations: 100 nM and 1000 nM (sheet 'Samples'), CATDS: 0.36000634537809301; n = 1
# [15] = test system: MAPKAPK2; conditions: read-out: apparent Kd; compound concentrations: 100 nM and 1000 nM (sheet 'Samples'), CATDS: 0.330960581513286; n = 1
# [16] = test system: CHEK1; conditions: read-out: apparent Kd; compound concentrations:100 nM and 1000 nM (sheet 'Samples'); n = 1
# [17] = test system: GRK6; conditions: read-out: apparent Kd; compound concentrations:100 nM and 1000 nM (sheet 'Samples'); n = 1
# [18] = test system: PDGFRB; conditions: read-out: apparent Kd; compound concentrations:100 nM and 1000 nM (sheet 'Samples'); n = 1
# [19] = test system: RET; conditions: read-out: apparent Kd; compound concentrations:100 nM and 1000 nM (sheet 'Samples'); n = 1
# [20] = test system: RPS6KA6; conditions: read-out: apparent Kd; compound concentrations:100 nM and 1000 nM (sheet 'Samples'); n = 1
# [21] = test system: FECH; conditions: read-out: apparent Kd; compound concentrations: 100 nM and 1000 nM (sheet 'Samples'), CATDS: 0.190744919400651; n = 1
# [22] = test system: PIK3CA; conditions: read-out: apparent Kd; compound concentrations: 100 nM and 1000 nM (sheet 'Samples'), CATDS: 0.27121911823644002; n = 1
# [23] = test system: PRKACG; conditions: read-out: apparent Kd; compound concentrations: 100 nM and 1000 nM (sheet 'Samples'), CATDS: 0.152371623335085; n = 1
# [24] = test system: CDK16; conditions: read-out: apparent Kd; compound concentrations: 100 nM and 1000 nM (sheet 'Samples'), CATDS: 8.8636413805305694E-2; n = 1
# [25] = test system: CDK2; conditions: read-out: apparent Kd; compound concentrations: 100 nM and 1000 nM (sheet 'Samples'), CATDS: 0.14540297909740599; n = 1
# [26] = test system: CDK5; conditions: read-out: apparent Kd; compound concentrations: 100 nM and 1000 nM (sheet 'Samples'), CATDS: 0.117408744054376; n = 1
# [27] = test system: CDK6; conditions: read-out: apparent Kd; compound concentrations: 100 nM and 1000 nM (sheet 'Samples'), CATDS: 8.47728191524936E-2; n = 1
# [28] = test system: CSNK2A1;CSNK2A3; conditions: read-out: apparent Kd; compound concentrations: 100 nM and 1000 nM (sheet 'Samples'), CATDS: 0.11670425999811999; n = 1
# [29] = test system: CSNK2A2; conditions: read-out: apparent Kd; compound concentrations: 100 nM and 1000 nM (sheet 'Samples'), CATDS: 0.126102528289014; n = 1
# [30] = test system: FLT3; conditions: read-out: apparent Kd; compound concentrations: 100 nM and 1000 nM (sheet 'Samples'), CATDS: 0.40008712572593402; n = 1
# [31] = test system: MYLK3; conditions: read-out: apparent Kd; compound concentrations: 100 nM and 1000 nM (sheet 'Samples'), CATDS: 8.3976923453049093E-2; n = 1
# [32] = compound concentrations:100 nM and 1000 nM (sheet 'Samples')
structure (smiles),measurement,setting,value
C[C@@H](Oc1cc(-n2cnc3ccc(CN4CCN(C)CC4)cc32)sc1C(N)=O)c1ccccc1C(F)(F)F [GSK461364],potency estimated from few doses,[1]; [32],0.264 µM
same,potency estimated from few doses,[2],0.102 µM
same,potency estimated from few doses,[3],1.28 µM
same,potency estimated from few doses,[4],0.214 µM
same,potency estimated from few doses,[5]; CATDS: 0.443689991043278,0.0421 µM
Cc1ccc(C(=O)NC2CCCCC2)cc1-c1ccc(C(=O)NCC2CC2)cc1 [GW782907X],potency estimated from few doses,[6],1.85 µM
same,potency estimated from few doses,[7],1.56 µM
Cn1cc(C2=C(c3cn(C)c4cc(C(N)=O)ccc34)C(=O)NC2=O)c2ccccc21 [RO0319317-000],potency estimated from few doses,"[1]; compound concentrations: 100 nM and 1000 nM (sheet 'Samples'), CATDS: 0.45876429377403",0.142 µM
same,potency estimated from few doses,[8],0.86 µM
same,potency estimated from few doses,[9],0.175 µM
CCS(=O)(=O)c1ccc(OC)c(Nc2nccc(N(C)c3ccc4c(C)n[nH]c4c3)n2)c1.Cl [GW654652C],potency estimated from few doses,"[1]; compound concentrations: 100 nM and 1000 nM (sheet 'Samples'), CATDS: 0.41438416433349501",0.228 µM
same,potency estimated from few doses,[10],1.43 µM
same,potency estimated from few doses,[11],0.249 µM
same,potency estimated from few doses,[12],2.28 µM
FC(F)(F)c1cccc(-c2nn3ncccc3c2-c2ccnc(Nc3ccc4c(c3)OCCO4)n2)c1 [GW827102X],potency estimated from few doses,[13]; CATDS: 0.31242547502762402,2.07 µM
same,potency estimated from few doses,[14],1.56 µM
same,potency estimated from few doses,[15],1.83 µM
COc1cc(Nc2cnc(C#N)c(O[C@H](C)CN(C)C)n2)ncc1-c1cnn(C)c1 [CCT244747],potency estimated from few doses,[1]; [32],0.179 µM
same,potency estimated from few doses,[16],0.0397 µM
same,potency estimated from few doses,[17],1.23 µM
same,potency estimated from few doses,[18],1.49 µM
same,potency estimated from few doses,[19],0.112 µM
same,potency estimated from few doses,[20],0.46 µM
COc1cccc(COc2cc(-n3cnc4ccccc43)sc2C(N)=O)c1 [GW804482X],potency estimated from few doses,"[1]; compound concentrations: 100 nM and 1000 nM (sheet 'Samples'), CATDS: 0.32091008376932201",0.21 µM
same,potency estimated from few doses,[21],0.558 µM
same,potency estimated from few doses,[22],0.277 µM
same,potency estimated from few doses,[5]; CATDS: 0.15646266136602699,0.938 µM
same,potency estimated from few doses,[23],1.02 µM
NS(=O)(=O)c1ccc(Nc2cc(-c3ccc(O)c(F)c3)n[nH]2)cc1 [GW831091X],potency estimated from few doses,[13]; CATDS: 8.6052459279118296E-2,1.69 µM
same,potency estimated from few doses,[24],1.55 µM
same,potency estimated from few doses,[25],0.491 µM
same,potency estimated from few doses,[26],0.759 µM
same,potency estimated from few doses,[27],1.77 µM
same,potency estimated from few doses,[28],0.77 µM
same,potency estimated from few doses,[29],0.652 µM
same,potency estimated from few doses,[30],0.0992 µM
same,potency estimated from few doses,[31],1.83 µM
